According to PubChem BioAssay (NCATS):
A number with no mark means an inactive call. Inconclusive results are not listed. Where a call stands in place of a potency, no number is given. The source made the active and inactive calls. Unless noted, calls come from the whole dose curve; as a rule, active = well fitted curve in the direction sought with a large enough effect; inconclusive = small, poorly fitted or top-dose-only effect, or another doubt; inactive = no such curve, though single readings can be large; an effect the other way counts as inactive or inconclusive.

Assays:
[1] = biological target: Tumor susceptibility gene 101 protein (Homo sapiens) (UniProt Q99816); assay: qHTS Assay for Iinhibitors of HIV-1 Budding by Blocking the Interaction of PTAP/TSG101: Hit Validation (AID 651600); note: nearly all actives have a fitted effect of over 70% in size; note: potency is the fitted concentration of half-maximal effect
How it was run: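 Measuring PTAP–Tsg101 interaction by FP: protein at 10 uM and fluorescent peptide at 50 nM (final), buffer 10 mM HEPES pH 7.5 with 0.15 M NaCl, 3 mM EDTA, 0.1 mM TCEP, 0.01% Tween 20; 20 min incubation, r.t.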

[2] = biological target: Rap guanine nucleotide exchange factor 3 (Homo sapiens) (UniProt O95398); assay: Confirmatory qHTS for antagonist of cAMP-regulated guanine nucleotide exchange factor 3 (EPAC1) (AID 1645880); details: EPAC1 Rap1B-BODIPY-GDP exchange, fluorescence; activity, negative = inhibition: at 115 µM (top of the series); note: nearly all actives have a fitted effect of over 55% in size; note: potency is the fitted concentration of half-maximal effect
How it was run: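 Released BODIPY-GDP fluoresces less than Rap1-bound BODIPY-GDP; the signal is followed at 480/540 nm at 5-min intervals over 30 min, after 5 min at room temperature. Reactions contain 100 nM EPAC1, 250 nM RAP1B-BODIPY-GDP and 50 uM GDP; results are normalized to ATA and DMSO.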

[3] = biological target: Rap guanine nucleotide exchange factor 4 (Homo sapiens) (UniProt Q8WZA2); assay: Confirmatory qHTS for antagonist of cAMP-regulated guanine nucleotide exchange factor 4 (EPAC2) (AID 1645885); note: nearly all actives have a fitted effect of over 25% in size; note: potency is the fitted concentration of half-maximal effect
[4] = biological target: Rap guanine nucleotide exchange factor 3 (Homo sapiens) (UniProt O95398); assay: Counterscreen qHTS for antagonist of cAMP-regulated guanine nucleotide exchange factor 3 (EPAC1) (AID 1645888)
How it was run: (§1)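 Measured: fluorescence of BODIPY-GDP bound to Rap1B, which falls as exchange proceeds. Conditions include 50 uM competing GDP, 5 and 30 min reads, and a later cAMP challenge for antagonist detection.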

[5] = biological target: Rap guanine nucleotide exchange factor 3 (Homo sapiens) (UniProt O95398); assay: Counterscreen qHTS for agonist of cAMP-regulated guanine nucleotide exchange factor 3 (EPAC1) (AID 1645889); note: nearly all actives have a fitted effect of over 40% in size; note: potency is the fitted concentration of half-maximal effect
How it was run: as §1

[6] = biological target: Lysosomal acid glucosylceramidase (Homo sapiens) (UniProt P04062); assay: Glucocerebrosidase-p2 (AID 348; in the data active = potency below about 10 µM; note: potency is the fitted concentration of half-maximal effect); details: purified GBA, blue fluorogenic substrate, 40 min
How it was run: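 Normal human glucocerebrosidase (0.2 nM) with blue fluorogenic substrate (80 uM final) in citrate/phosphate pH 5.9 with 10mM sodium taurocholate, 0.01% tween-20; 40 min RT, NaOH/glycine stop; fluorescence Ex 365/Em 440; AC50 from a titration from 0.6 nM upwards.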

[7] = AP1 Signaling Pathway (AID 357; active = well fitted curve in either direction with a large enough effect, not every such curve was filed as active;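 note: ME-180 reporter cells stimulated with EGF at its EC50 level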); details: ME-180 (cervical carcinoma) AP-1-bla reporter, EGF-induced, beta-lactamase ratio, 5 h; at 7.69 µM (top of the series) unless noted
How it was run: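 Beta-lactamase reporter under AP-1 response element, ME-180 background. Stimulus: EC50 EGF. Compound exposure 5 h, 37 °C. Detection: CCF4, 2.5 h RT, 460/530 nm. Values: AC50 from titration.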

[8] = biological target: Cytochrome P450 1A2 (Homo sapiens) (UniProt P05177); assay: p450-cyp1a2 (AID 410; calls by dose curve; note: potency is the fitted concentration of half-maximal effect)
How it was run: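 20nM CYP1A2, 100uM Luciferin-ME (=Km), 100mM KPO4; cpd 10 min RT; +NADPH regen, 60 min RT; stop/detect 20 min; luminescence. Normalized to furafylline 57 uM = full inhibition.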

[9] = Stat Signaling Pathway (AID 446; active = well fitted curve in either direction with a large enough effect, not every such curve was filed as active;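 note: ME-180 cervical cancer cells given 40 pM IL-6 alongside compound; SIE-controlled beta-lactamase reporter measured as 460/530 nm FRET emission ratio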)
How it was run: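 Emission at 460 and 530 nm (excitation 405 nm) reports SIE-controlled beta-lactamase in ME-180 cells. Cells received compound with 40 pM IL-6 for 5 hrs at 37 C; data scaled between 300 pM IL-6 and 125 nM JAK-inhibitor controls.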

[10] = biological target: Glucocorticoid receptor (Homo sapiens) (UniProt P04150); assay: GR-GFP Redistribution (AID 450;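 active = compounds whose dose series gives a full or clear partial fitted curve of increased nuclear translocation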; note: potency is the fitted concentration of half-maximal effect); details: U2OS GR-GFP nuclear translocation, laser cytometry, 2 h
[11] = biological target: Glucocorticoid receptor (Homo sapiens) (UniProt P04150); assay: GR-EFC Redistribution (AID 451; calls by dose curve; note: potency is the fitted concentration of half-maximal effect); details: CHO-K1 GR-EFC translocation, beta-gal luminescence, 2 h
How it was run: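 CHO-K1 cells stably expressing nuclear-localized β-gal enzyme acceptor and GR fused C-terminally to the enzyme donor fragment; ligand-driven nuclear translocation restores β-gal by complementation. Compounds titrated up to 46 uM final, 2 h at 37 °C; luminescence read.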

[12] = biological target: Mitogen-activated protein kinase 10 (Mus musculus) (UniProt Q61831); assay: JNK3 AlphaScreen Assay (AID 530; active = well fitted curve in either direction with a large enough effect, not every such curve was filed as active;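 note: kinase came from lysate of stimulated human HepG2 cells; signal reports phosphorylation of biotinylated GST-cJun 1-79 at Ser73 with 10 µM ATP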)
How it was run: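 Biotinylated GST-cJun(1-79) served as substrate for JNK3 in HepG2 lysates stimulated with IL-1beta and TNF-alpha. ATP was 10 uM final, pH 7.6. Ser73 phosphorylation was quantified by AlphaScreen (680 nm excitation).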

[13] = biological target: 3',5'-cyclic-AMP phosphodiesterase 4B (Homo sapiens) (UniProt Q07343); assay: qHTS Assay for Inhibitors of PDE-IV (AID 607; active = well fitted activation curve with a large enough effect in the main read-out, with a control signal flat, not every such curve was filed as active)
How it was run: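 The readout is membrane depolarisation from a cAMP-sensing CNG channel, detected with a potential dye at ex 535/em 590. Cells were HEK293-derived (endogenous PDE-IV) at 1000 cells/well, titrated up to 22.9 uM final.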

[14] = biological target: Cytochrome P450 3A4 (Homo sapiens) (UniProt P08684); assay: qHTS Assay for Inhibitors and Substrates of Cytochrome P450 3A4 (AID 884); note: potency is the fitted concentration of half-maximal effect; nearly all actives have a fitted effect of over 50% in size
How it was run: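 Luminescent readout of luciferin produced by CYP3A4 (20 nM) dealkylation of Luciferin-PPXE, 25 uM (its KM). NADPH-driven reaction ran 60 min at RT after 10 min compound preincubation; data scaled to 57 uM ketoconazole as 100% inhibition.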

[15] = biological target: Cytochrome P450 2C19 (Homo sapiens) (UniProt P33261); assay: qHTS Assay for Inhibitors and Substrates of Cytochrome P450 2C19 (AID 899); note: potency is the fitted concentration of half-maximal effect; nearly all actives have a fitted effect of over 60% in size
How it was run: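 In 50mM KPO4, the reaction held 5nM enzyme and KM-level (10uM) Luciferin-H EGE; it ran 60 min at 37C after NADPH regeneration and a 10 min compound preincubation. Luminescence values were scaled to 57uM ketoconazole as complete inhibition.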

[16] = biological target: Cytochrome P450 3A4 (Homo sapiens) (UniProt P08684); assay: qHTS Assay for Activators of Cytochrome P450 3A4 (AID 885); note: nearly all actives have a fitted effect of over 65% in size
How it was run: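 Activators are scored by enhanced luminescence from CYP3A4 conversion of luciferin-PPXE (25uM, equal to KM) to luciferin, after 60 min at RT with an NADPH-regenerating system.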

[17] = biological target: Rap guanine nucleotide exchange factor 3 (Homo sapiens) (UniProt O95398); assay: Confirmatory qHTS for agonist of cAMP-regulated guanine nucleotide exchange factor 3 (EPAC1) (AID 1645881);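 note: EPAC1 catalysed release of BODIPY-GDP from Rap1B seen as fluorescence loss; nearly all actives have a fitted effect of over 75% in size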
[18] = biological target: Rap guanine nucleotide exchange factor 4 (Homo sapiens) (UniProt Q8WZA2); assay: Confirmatory qHTS for agonist of cAMP-regulated guanine nucleotide exchange factor 4 (EPAC2) (AID 1645884);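 note: nucleotide exchange releases bodipy-GDP from Rap1 and this lowers its fluorescence; nearly all actives have a fitted effect of over 65% in size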

Rap guanine nucleotide exchange factor 3 (Homo sapiens), sequence (O95398 whole entry, looked up): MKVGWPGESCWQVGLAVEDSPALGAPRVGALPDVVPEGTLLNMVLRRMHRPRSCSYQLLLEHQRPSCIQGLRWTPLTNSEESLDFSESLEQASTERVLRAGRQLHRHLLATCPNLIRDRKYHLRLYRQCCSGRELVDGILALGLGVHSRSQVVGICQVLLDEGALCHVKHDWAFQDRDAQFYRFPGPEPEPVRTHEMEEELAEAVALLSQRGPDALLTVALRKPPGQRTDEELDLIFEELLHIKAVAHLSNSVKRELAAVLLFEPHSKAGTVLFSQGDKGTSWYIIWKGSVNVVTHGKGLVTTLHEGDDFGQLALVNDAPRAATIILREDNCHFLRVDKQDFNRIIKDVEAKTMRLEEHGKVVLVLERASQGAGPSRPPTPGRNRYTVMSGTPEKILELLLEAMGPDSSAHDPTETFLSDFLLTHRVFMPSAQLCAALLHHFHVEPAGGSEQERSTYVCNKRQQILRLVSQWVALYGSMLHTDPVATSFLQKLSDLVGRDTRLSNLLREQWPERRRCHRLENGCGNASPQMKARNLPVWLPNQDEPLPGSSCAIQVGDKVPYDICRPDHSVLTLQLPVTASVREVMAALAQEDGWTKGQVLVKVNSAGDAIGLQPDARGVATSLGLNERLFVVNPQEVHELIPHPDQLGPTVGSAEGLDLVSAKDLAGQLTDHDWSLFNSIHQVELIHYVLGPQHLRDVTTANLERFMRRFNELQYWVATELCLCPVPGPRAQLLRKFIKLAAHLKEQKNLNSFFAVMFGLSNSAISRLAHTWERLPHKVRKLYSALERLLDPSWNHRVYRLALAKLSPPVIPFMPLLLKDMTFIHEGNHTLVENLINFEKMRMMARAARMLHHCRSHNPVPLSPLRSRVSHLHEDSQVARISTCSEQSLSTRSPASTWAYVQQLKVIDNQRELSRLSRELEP
Cytochrome P450 3A4 (Homo sapiens), sequence (P08684 whole entry, looked up): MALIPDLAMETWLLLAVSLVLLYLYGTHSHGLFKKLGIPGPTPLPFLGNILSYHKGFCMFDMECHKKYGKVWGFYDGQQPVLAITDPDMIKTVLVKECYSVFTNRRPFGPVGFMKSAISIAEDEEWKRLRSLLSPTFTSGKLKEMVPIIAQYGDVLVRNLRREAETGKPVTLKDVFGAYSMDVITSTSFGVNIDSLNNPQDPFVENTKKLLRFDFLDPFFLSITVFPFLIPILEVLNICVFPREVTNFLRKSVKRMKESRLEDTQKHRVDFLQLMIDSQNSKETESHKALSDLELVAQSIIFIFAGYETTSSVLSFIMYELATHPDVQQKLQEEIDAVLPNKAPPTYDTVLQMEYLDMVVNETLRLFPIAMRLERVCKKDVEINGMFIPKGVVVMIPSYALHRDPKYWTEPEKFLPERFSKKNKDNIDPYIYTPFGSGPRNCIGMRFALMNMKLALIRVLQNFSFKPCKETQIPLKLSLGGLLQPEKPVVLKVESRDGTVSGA
Tumor susceptibility gene 101 protein (Homo sapiens), sequence (Q99816 whole entry, looked up): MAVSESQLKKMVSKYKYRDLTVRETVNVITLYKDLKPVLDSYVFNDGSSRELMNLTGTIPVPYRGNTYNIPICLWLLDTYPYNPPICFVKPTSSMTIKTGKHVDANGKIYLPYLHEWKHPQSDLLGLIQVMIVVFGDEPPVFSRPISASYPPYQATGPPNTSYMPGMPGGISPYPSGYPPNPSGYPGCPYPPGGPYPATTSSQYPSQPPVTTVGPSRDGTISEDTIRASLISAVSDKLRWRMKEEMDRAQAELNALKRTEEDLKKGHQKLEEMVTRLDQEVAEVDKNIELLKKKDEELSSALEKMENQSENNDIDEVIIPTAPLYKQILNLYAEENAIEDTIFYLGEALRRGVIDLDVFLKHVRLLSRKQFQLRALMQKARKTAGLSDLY
Rap guanine nucleotide exchange factor 4 (Homo sapiens), sequence (Q8WZA2 whole entry, looked up): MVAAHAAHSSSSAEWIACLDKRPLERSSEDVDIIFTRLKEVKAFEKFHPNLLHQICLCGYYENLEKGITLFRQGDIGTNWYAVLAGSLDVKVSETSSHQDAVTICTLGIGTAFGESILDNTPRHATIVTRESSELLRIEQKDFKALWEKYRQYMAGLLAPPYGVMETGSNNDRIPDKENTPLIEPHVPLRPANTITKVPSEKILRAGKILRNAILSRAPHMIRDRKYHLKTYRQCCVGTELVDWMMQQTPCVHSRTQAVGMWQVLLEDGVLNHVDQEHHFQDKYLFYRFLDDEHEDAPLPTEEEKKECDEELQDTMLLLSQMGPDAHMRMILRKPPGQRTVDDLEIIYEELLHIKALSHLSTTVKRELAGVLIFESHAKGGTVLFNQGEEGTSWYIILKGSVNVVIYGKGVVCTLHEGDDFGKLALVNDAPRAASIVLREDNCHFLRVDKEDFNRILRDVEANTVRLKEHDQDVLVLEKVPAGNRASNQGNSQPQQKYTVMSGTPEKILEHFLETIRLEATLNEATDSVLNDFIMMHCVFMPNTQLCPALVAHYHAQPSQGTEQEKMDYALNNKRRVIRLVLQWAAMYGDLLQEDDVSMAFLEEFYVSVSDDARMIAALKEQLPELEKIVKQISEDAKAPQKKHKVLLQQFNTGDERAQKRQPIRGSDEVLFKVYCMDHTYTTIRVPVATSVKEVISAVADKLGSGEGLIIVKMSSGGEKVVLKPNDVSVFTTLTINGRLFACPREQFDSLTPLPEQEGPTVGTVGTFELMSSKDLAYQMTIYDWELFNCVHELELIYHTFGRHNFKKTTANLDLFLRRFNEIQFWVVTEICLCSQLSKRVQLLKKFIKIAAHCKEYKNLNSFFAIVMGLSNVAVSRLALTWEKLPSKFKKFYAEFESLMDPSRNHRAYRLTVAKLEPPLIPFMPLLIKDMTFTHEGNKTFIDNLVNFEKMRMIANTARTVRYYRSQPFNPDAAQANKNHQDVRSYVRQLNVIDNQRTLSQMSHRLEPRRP
Glucocorticoid receptor (Homo sapiens), sequence (P04150 whole entry, looked up, the tested form may be a part): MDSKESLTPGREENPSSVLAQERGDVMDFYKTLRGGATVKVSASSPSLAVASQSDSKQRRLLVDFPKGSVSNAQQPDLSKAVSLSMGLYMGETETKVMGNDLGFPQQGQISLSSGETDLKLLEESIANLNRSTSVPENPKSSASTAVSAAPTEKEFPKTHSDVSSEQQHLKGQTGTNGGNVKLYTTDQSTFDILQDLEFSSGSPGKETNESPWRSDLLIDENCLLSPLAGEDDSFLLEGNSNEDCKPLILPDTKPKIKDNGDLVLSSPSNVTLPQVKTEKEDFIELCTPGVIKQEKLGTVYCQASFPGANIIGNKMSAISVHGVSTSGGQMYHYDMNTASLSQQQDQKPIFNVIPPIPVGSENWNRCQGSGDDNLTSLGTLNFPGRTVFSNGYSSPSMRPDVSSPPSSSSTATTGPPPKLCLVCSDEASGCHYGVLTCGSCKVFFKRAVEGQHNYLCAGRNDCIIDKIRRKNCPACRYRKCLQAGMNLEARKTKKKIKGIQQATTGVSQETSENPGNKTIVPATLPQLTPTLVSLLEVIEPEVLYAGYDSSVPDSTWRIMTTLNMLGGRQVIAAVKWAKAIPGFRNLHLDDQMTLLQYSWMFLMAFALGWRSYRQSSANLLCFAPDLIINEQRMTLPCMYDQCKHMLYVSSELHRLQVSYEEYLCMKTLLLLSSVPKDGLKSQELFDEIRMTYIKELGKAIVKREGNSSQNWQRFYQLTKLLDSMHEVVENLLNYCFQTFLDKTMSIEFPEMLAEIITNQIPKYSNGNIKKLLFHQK
Cytochrome P450 1A2 (Homo sapiens), sequence (P05177 whole entry, looked up): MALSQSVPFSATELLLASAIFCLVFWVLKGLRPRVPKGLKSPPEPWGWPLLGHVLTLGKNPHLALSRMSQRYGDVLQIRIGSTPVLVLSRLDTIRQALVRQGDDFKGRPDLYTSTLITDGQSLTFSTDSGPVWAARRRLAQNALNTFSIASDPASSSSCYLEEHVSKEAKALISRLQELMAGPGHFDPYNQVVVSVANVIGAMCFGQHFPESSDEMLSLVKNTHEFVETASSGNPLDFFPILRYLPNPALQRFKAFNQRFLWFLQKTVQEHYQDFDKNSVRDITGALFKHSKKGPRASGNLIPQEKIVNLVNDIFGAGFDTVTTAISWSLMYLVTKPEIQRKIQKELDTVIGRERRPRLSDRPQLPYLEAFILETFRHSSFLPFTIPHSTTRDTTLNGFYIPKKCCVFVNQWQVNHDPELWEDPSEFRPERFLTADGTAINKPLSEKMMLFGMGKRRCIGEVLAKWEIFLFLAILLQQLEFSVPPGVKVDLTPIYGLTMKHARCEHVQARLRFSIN
Cytochrome P450 2C19 (Homo sapiens), sequence (P33261 whole entry, looked up): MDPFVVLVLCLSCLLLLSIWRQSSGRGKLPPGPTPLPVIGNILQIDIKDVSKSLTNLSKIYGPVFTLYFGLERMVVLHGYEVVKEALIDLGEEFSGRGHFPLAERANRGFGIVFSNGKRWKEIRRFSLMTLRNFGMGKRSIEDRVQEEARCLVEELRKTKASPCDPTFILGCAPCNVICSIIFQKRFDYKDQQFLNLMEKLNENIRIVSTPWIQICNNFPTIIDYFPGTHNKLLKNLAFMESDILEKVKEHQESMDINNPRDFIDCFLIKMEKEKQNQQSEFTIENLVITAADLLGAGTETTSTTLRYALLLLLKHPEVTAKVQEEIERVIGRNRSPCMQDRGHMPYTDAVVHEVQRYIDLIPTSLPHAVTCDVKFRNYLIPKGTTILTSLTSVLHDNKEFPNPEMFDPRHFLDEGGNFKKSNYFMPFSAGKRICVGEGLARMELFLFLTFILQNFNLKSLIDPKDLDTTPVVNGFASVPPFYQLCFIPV

Q: Which results are given for COc1cccc(/C(O)=C/c2nc3ccc(C(=O)NCCc4ccc(Cl)cc4)cc3[nH]c2=O)c1?
A: Potency [1]: inactive; Potency [2]: inactive; Potency [3]: inactive; Potency [4]: inactive

Q: Which results are given for CC(C)CCN1C(=O)c2cccc3c(N)ccc(c23)C1=O?
A: Potency [1]: 16.3 µM (active); Potency [2]: inactive; Potency [3]: inactive; activity change, negative = inhibition [4]: 154% [at 30.8 µM]; Potency [5]: 12.6 µM (active)

Q: Which results are given for Clc1ccccc1NN(Cc1ccncc1)c1ccccc1Cl?
A: Potency [6]: > 11.4 µM; activity change, negative = inhibition [7]: -14.2%; Potency [8]: 5.01 µM (active); outcome [9]: inactive; Potency [10]: > 46 µM; Potency [11]: > 9.22 µM; activity change, negative = inhibition [12]: 3.26% [at 11.4 µM]; Potency [13]: inactive; Potency [14]: 0.251 µM (active); Potency [15]: 1.26 µM (active); Potency [2]: inactive; Potency [3]: 16.9 µM (active); Potency [4]: inactive

Q: Which results are given for Nc1ccc2nc3c(=O)n(C4CCCCC4)c(=O)[nH]c3nc2c1?
A: Potency [1]: 6.51 µM (active); Potency [2]: inactive; Potency [3]: inactive; Potency [4]: inactive; Potency [5]: 22.4 µM (active)

Q: For O=C(O)c1cc(Cl)ccc1-c1ccc(/C=C/c2cc(C(F)(F)F)[nH]c(=O)n2)o1, which Potency [1] is on record?
A: inactive

Q: What about the Potency [2] of the same molecule?
A: inactive

Q: And the Potency [3]?
A: inactive

Q: And the activity change, negative = inhibition [4]?
A: 144% [at 30.8 µM]

Q: What about the Potency [5] of the same molecule?
A: 12.6 µM (active)

Q: With Cn1c(N)c(C(=O)COC(=O)c2cc(-c3ccco3)nc3ccccc23)c(=O)n(C)c1=O as the molecule, how does the Potency [14] read?
A: 25.1 µM (active)

Q: And the outcome [16]?
A: inactive

Q: And the Potency [2]?
A: 47.8 µM (active)

Q: What about the Potency [3] of the same molecule?
A: inactive

Q: What about the Potency [4] of the same molecule?
A: inactive

Q: What about the Potency [5] of the same molecule?
A: inactive

Q: With O=C1CCC[C@@H]2CC(N(Cc3cc4ccccc4s3)c3ccccc3)C[C@@H]3CCN1[C@H]23 (stereo not given in full) as the molecule, how does the Potency [17] read?
A: inactive

Q: What about the Potency [18] of the same molecule?
A: inactive

Q: What about the Potency [3] of the same molecule?
A: inactive

Q: What does the source list for CSc1cccc(N2CC(C(=O)Nc3cccc(S(=O)(=O)N4CCCC4)c3)CC2=O)c1 (stereo not given)?
A: Potency [17]: inactive; activation [18]: 4.48% [at 17.1 µM, percent relative to cAMP agonist control]; Potency [3]: inactive

Q: Which results are given for CCCCC[C@H](C)N1C[C@@H](COCc2ccccc2)Oc2cc(N3CCC[C@H]3C(N)=O)ccc2S1(=O)=O?
A: Potency [17]: inactive; Potency [18]: inactive

Q: What does the source list for N#CC(c1ccccc1)C(CC(=NO)c1ccccc1)c1ccccc1 (stereo not given)?
A: Potency [17]: inactive; Potency [18]: inactive

Q: Which results are given for c1ccc(-c2onc(-c3ccco3)c2-c2ccc3c(c2)OCO3)cc1?
A: Potency [17]: inactive; Potency [18]: inactive
